Source: PubChem BioAssay (National Center for Advancing Translational Sciences (NCATS))
The list is not random: actives were taken first. Their share in the collection is about 13%.
HCV inh: HCV inhibition. 3.4% of 340,000 active. Huh7.5.1 HCVcc-Cre infection, luciferase reporter, 44 h. Potency, µM (doses to about 41.8 µM), without a hit: top-dose activity change, negative = inhibition, most hits filed as inhibitors; active = well fitted inhibition curve with a large enough effect; inconclusive = small, poorly fitted or top-dose-only effect, or another doubt; inactive = no such curve, though single readings can be large or run the other way; note: potency is the fitted concentration of half-maximal effect; % is set by controls: 0 for no effect and ±100 for the full control effect
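Infectious HCV cell culture screen: compound-treated cells (1,000/well, pre-plated 4 h) are infected with HCVcc-Cre at roughly 0.5 moi and grown 44 h. Infection is quantified by luciferase signal after 15 min substrate incubation at room temperature.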
LASV entry inh: inhibitors of Lassa virus binding or cell entry | Lassa virus pseudotype entry inhibition, cell reporter | Potency, µM (series often up to 37.9 µM), without a hit: top-dose activity change, negative = inhibition, usual class: inhibitors | 1.2% of 300,000 active; calls by dose curve; tested in HEK293 cells; note: potency is the fitted concentration of half-maximal effect; % is set by controls: 0 for no effect and ±100 for the full control effect; nearly all actives have a fitted effect of over 50% in size
CHX counter: affects cycloheximide protein synthesis inhibition readout, counter-screen; 12% of 300,000 active; cell reporter, cycloheximide protein synthesis inhibition counterscreen; max response, %; in the data active = max response mostly above about 13%, no sharp cut-off; inactive = mostly below about 14%; note: read at 38.3 µM for the half of the compounds with a filed dose; 0% is about no effect
MARV entry inh: blocks Marburg virus binding to or entry into cells | Marburg virus pseudotyped entry inhibition, cell reporter | Potency, µM (series often up to 37.8 µM), for inactives: at the top dose activity change, negative = inhibition, usual class: inhibitors | 1.8% of 300,000 active; calls by dose curve; tested in HEK293 cells; note: potency is the fitted concentration of half-maximal effect; % is set by controls: 0 for no effect and ±100 for the full control effect
Shiga inhibitor: blocks Shiga toxin action in Vero cells | Vero cells, Shiga toxin protein synthesis inhibition reporter | inhibition, % at 38.7 µM | 9.2% of 290,000 active | AID 2315; in the data active = inhibition mostly above about 28%, no sharp cut-off; inactive = mostly below about 43%; note: 0% is about no effect
FMDV inh: blocks foot and mouth disease virus. FMDV antiviral cell-based qHTS. Potency, µM (highest dose often 57.9 µM), inactives show at the highest dose activity change, negative = inhibition, usual class: inhibitors. 1.2% of 410,000 active. AID 1159524; calls by dose curve; tested in HEK293T cells; note: read-out not given here; potency is the fitted concentration of half-maximal effect; % is set by controls: 0 for no effect and ±100 for the full control effect; nearly all actives have a fitted effect of over 45% in size
Numbers without * were called inactive; ? = inconclusive; . = no result given; [ ] = remark or other dose.

SMILES	HCV inh	LASV entry inh	CHX counter	MARV entry inh	Shiga inhibitor	FMDV inh
COc1ccc(CC(=O)c2ccc(OC)c(OC)c2)cc1	?	-0.4%	23.2*	-7.1%	130.0	22.3%
Cc1ccccc1-c1nn2c(=O)cc(CN3CCN(C(=O)/C=C/c4ccccc4)CC3)nc2s1	.	6.5%[46.1 µM]	.	.	.	-15.4%
CCn1cc2nc(SCC(=O)Nc3cc(OC)ccc3OC)n(Cc3ccc(Cl)cc3)c(=O)c2n1	.	-2.2%[46.1 µM]	.	12.6µM*	.	-5.3%
N#Cc1c(NC(=O)c2ccco2)sc2c1CCC2	-28.5%	.	-3.9	.	-25.2	54.5%
COc1ccc(S(=O)(=O)Nc2cc(C(=O)NCCCN3CCOCC3)ccc2N2CCOCC2)cc1	0.5%	6.9%	-2.8	-12.3%	5.2	-6.4%
O=C(OCC(=O)N1CCN(C(=O)c2ccco2)CC1)c1ccc(Cl)cc1	8.9%	.	.	.	.	-14.6%
C=CCN1c2ccccc2[C@]23C[C@@H](C(=O)OC)N(C(=O)c4cc(C)oc4C)C2=NC(C(=O)OC)=C(C(=O)OC)[C@H]13	?	.	-7.7	.	-3.9	?
Cc1nn(Cc2ccc([N+](=O)[O-])cc2)c(=O)n1-c1ccc(Cl)cc1	?	7.3%	-4.8	-15.0%[46.1 µM]	-1.5	-18.0%
CCCOC(=O)/C(=C\C=C\c1ccco1)NC(=O)c1ccccc1	0.5%	9.2%	51.2*	10.5%[46.1 µM]	114.7*	2.7%
CN(c1ccccc1)S(=O)(=O)c1cccc(NC(=O)c2cc3ccccc3oc2=O)c1	6.0%	21.5%	60.8*	?	66.1*	12.0%
CC(C)(C)C(=O)/C(=C/c1ccncc1)n1cncn1	2.24µM*	10.3µM*	5.6	4.11µM*	-6.2	11.2µM*
N/C(=N\OC(=O)c1cccc(Cn2cc(C(F)(F)F)ccc2=O)c1)c1ccccc1	?	.	32.1*	.	40.8*	1.2%
Cc1cccc(OCCSc2nc(N)cc(N)n2)c1	-14.5%	.	19.7*	.	45.5*	20.3%
O=C(COC(=O)c1n[nH]c2ccccc12)c1cc(F)ccc1F	0.8%	-14.5%	30.4*	-20.3%[46.1 µM]	44.0*	-8.2%
COc1ccc(/[N+]([O-])=C/c2ccco2)cc1	?	.	.	.	.	16.6%
C=CCOc1cccc(C2C(C(=O)c3ccco3)=C(O)C(=O)N2Cc2ccncc2)c1 (stereo unspecified)	2.7%	8.5%	29.2*	-8.2%	40.2*	43.0%
COc1ccc(NC(=O)CCn2cc(C)c3ccccc32)cc1	-29.7%	?	48.3*	-9.5%	56.1*	60.1%
O=c1[nH]c(SCc2ccccc2)nc2c1cnn2-c1ccc(F)cc1	5.3%	.	-2.3	.	-3.5	0.0%
Cc1ccccc1C(=O)c1cccn1CC(=O)NCc1ccccc1	-5.5%	-2.3%[46.1 µM]	26.2*	?	30.3*	39.3%
CCC(=O)NC(=S)Nc1cccc(NC(=O)CC)c1	-28.7%	?	-2.6	7.7%	8.7	-0.8%
Cc1ccc(OCc2nc(-c3ccccn3)no2)c(Br)c1	-0.9%	?	11.1	?	21.1	-50.5%
NC(=O)c1cc2ccc(O)cc2oc1=Nc1ccccc1	12.6%	?	62.9*	-3.1%	50.3*	4.1%
Cc1cc(N2CCCC2)nc2ccc(NC(=S)NCCCN3CCC(C)CC3)cc12	10µM*	?	-5.6	?	-3.8	-15.5%
O=C(Nc1ccc(F)c(Cl)c1)Nc1csc2ccccc12	?	?	38.0*	?	56.7*	10.3%
CC(C)(C)C(=O)Nc1nnc(Cc2ccccc2)s1	6.4%	-9.1%	18.0	1.9%	2.8	21.5%
SMILES	HCV inh	LASV entry inh	CHX counter	MARV entry inh	Shiga inhibitor	FMDV inh
COc1cccc(CNC(=O)c2c(OC)cc(=O)n3c2CCN(C(=O)c2csc(C)n2)CC3)c1	.	.	.	.	.	20.3%
CCOC(=O)C1=C(C)N(CCCC(=O)O)C(=O)NC1c1ccc2ccccc2c1 (stereo unspecified)	16.3%	.	.	.	.	-9.5%
O=C(NNC(=O)c1sccc1-n1cccc1)c1ccc(F)cc1	-1.5%	-0.7%	-2.7	-7.1%	14.3	-9.0%
CCOC(=O)C1CCN(Cc2cnc(NC(=O)OC)s2)CC1	12.7%	19.7%	1.3	13.7%	-8.5	10.8%
CCN(CC)c1ccc(NC(=S)Nc2ccc(F)cc2)cc1	11.2µM*	-9.6%	26.6*	?	48.4*	15.2%
C#Cc1ccc([C@@H]2C=C(C(=O)N3CCOCC3)O[C@H](OCCCCO)C2)cc1	-2.3%	.	-0.6	.	-5.4	-3.2%
